# Data published in PubChem BioAssay AID977624 (Broad Institute, 2014).
# Screen size: about 1,800 compounds; fewer than 10 were called active. Inconclusive results (about 44%) are left out.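 The calls were made as follows: active = compound lowering the normal-ribosome reporter at least twice as much as the humanized-ribosome reporter, growth loss under a set limit; inconclusive = no clear call, values can overlap the other calls; inactive = the rest.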 The list is a sample of the results.
# Experiment: wild-type E. coli growth inhibition versus h34 humanized strain – h34 mutant RFP, wild-type GFP, cherry-pick, dose response (AID 977624)
# Settings: fluorescence, 24 h; series mostly up to 50 µM; activity change, negative = inhibition: at the top concentration
row,Compound,"activity change, negative = inhibition"
1,Cc1cccc(C)c1Nc1ncnc2ccccc12,-13.1 (inactive)
2,Cc1ccc(-c2n[nH]c(S(C)(=O)=O)c2C#N)cc1,6.95 (inactive)
3,C=CCN(c1ccccc1)S(=O)(=O)c1cccc2cccnc12,-1.08 (inactive)
4,Cc1nn(Cc2cccc(F)c2)c(C)c1NC(=O)c1c(Cl)cnn1C,1.46 (inactive)
5,COc1ccc(NC(=O)CCC(=O)c2cccs2)cc1S(=O)(=O)Nc1ccc(Cl)cc1,7.49 (inactive)
6,C[C@@H]1CN([C@H](C)CO)C(=O)CCCn2nncc2CO[C@@H]1CN(C)C(=O)Nc1ccc(C(F)(F)F)cc1,5.78 (inactive)
7,COc1ccccc1OCC(=O)Nc1ccc(S(=O)(=O)N2CCCCCC2)cc1,-6.69 (inactive)
8,CN(C)CCCN(C(=O)CCSc1ccccc1)c1nc2cc3c(cc2s1)OCO3,1.99 (inactive)
9,CCCC(=O)N(CCc1ccc(OC)cc1)Cc1nc2ccccc2c(=O)[nH]1,1.59 (inactive)
10,Cc1ccc(NC(=O)c2c(C)noc2-c2snnc2C)cc1,-4.56 (inactive)
11,COC(=O)c1sc(C(C)(C)C)cc1CS(=O)(=O)c1ccc(Cl)cc1,1.19 (inactive)
12,CCc1ccc(NC(=O)COC(=O)CCCC2=NS(=O)(=O)c3ccccc3N2)cc1,-7.39 (inactive)
13,CCn1c(-c2ccccc2Cl)nn(CC(=O)Nc2ccccc2OC)c1=S,-11.1 (inactive)
14,C[C@@H]1CCCCO[C@@H](CN(C)C)[C@@H](C)CN([C@@H](C)CO)C(=O)c2cc(NC(=O)Nc3cccc4ccccc34)ccc2O1,8.61 (inactive)
15,CC(C)CNc1nc(S(=O)(=O)c2ccccc2)c(Cl)s1,5 (inactive)
16,Cc1ccc(-c2nc(CN3CCCCC3c3cccc(F)c3)c(C)o2)o1 (centres undefined),9.27 (inactive)
17,CCOC(=O)c1c(C)nsc1NCc1ccccc1,-4.61 (inactive)
18,CC(C)CN1C(=O)c2ccc(C(=O)Nc3ccncc3)cc2C1=O,2.21 (inactive)
19,COc1cccc(C(NC(C)=O)c2nc(-c3ccccc3OC)cs2)c1 (centres undefined),-0.923 (inactive)
20,Cc1cccc(-c2ccc([C@H]3[C@H]4CN(S(=O)(=O)c5ccccc5C)CCCCN4[C@H]3CO)cc2)c1,5.15 (inactive)
21,CC(=O)Nc1cccc(NC(=O)CSc2ccc(-c3cccnc3)nn2)c1,-9.36 (inactive)
22,CCOC(=O)c1cc(-c2ccc(OC)cc2)n[nH]1,9.38 (inactive)
23,CCN(CC)CCN(C(=O)c1ccc2c(c1)OCCO2)c1nc2c(Cl)cccc2s1,10 (inactive)
24,CN(C)Cc1nc2ccccc2c(=O)n1Cc1nc(-c2cccc([N+](=O)[O-])c2)cs1,-12.5 (inactive)
25,COc1cccc(NC(=O)COC(=O)Cc2ccccc2[N+](=O)[O-])c1,0.748 (inactive)
26,CCOC(=O)Cc1nnc(NC(=O)CSc2nc3ccccc3[nH]2)s1,7.67 (inactive)

row,Compound,"activity change, negative = inhibition"
1,O=C(O)CCCCCCCCc1cn(CC2CCCCC2)nn1,8.59 (inactive)
2,O=C(Nc1ccncc1)c1ccc(S(=O)(=O)Nc2ccccc2)cc1,3 (inactive)
3,Cc1cccc(OCCC(=O)Nc2ccc(F)c(F)c2)c1,3.24 (inactive)
4,CCN(CC(=O)Nc1cccc(C#N)c1)CC(=O)Nc1cccc(OC)c1,4.77 (inactive)
5,C=C(C)Cn1c(=O)c2c(nc3n2CC(C)CN3Cc2ccccc2)n(C)c1=O (centres undefined),-2.1 (inactive)
6,O=S1(=O)N[C@H](Cc2ccccc2)COc2cccc(N3CCC[C@H]3CO)c21,-5.7 (inactive)
7,Cc1ccccc1-n1ncc2c1CC(C)(C)CC2NC(=O)CCN1Cc2ccccc2C1=O (centres undefined),-4.55 (inactive)
8,O=C(Nc1ccc2c(c1)OCO2)c1cccc(S(=O)(=O)N2CCCC2)c1,-2.17 (inactive)
9,CCOc1ccccc1NC(=O)c1ccc2ccccc2c1,12.3 (inactive)
10,CC(=O)c1c(C)nn(CC(O)COc2ccc3c(c2)CCC3)c1C (centres undefined),-3.67 (inactive)
11,Cn1nc(C(C)(C)C)c([N+](=O)[O-])c1C(=O)Nc1ccc(Br)cc1,9.13 (inactive)
12,COc1ccccc1C(=O)COC(=O)c1cccs1,-6.47 (inactive)
13,Nc1nc(Nc2ccccc2F)nc(N2CCOCC2)c1[N+](=O)[O-],-0.456 (inactive)
14,O=C(c1cc(S(=O)(=O)N2CCOCC2)ccc1Cl)N1CCc2ccccc2C1,7.59 (inactive)
15,CSc1nc2nc3c(cc2c(=O)n1-c1ccccc1C)CCCC3,13.1 (inactive)
16,Cc1cc([N+](=O)[O-])nn1CC(=O)Nc1cc(F)ccc1F,14.7 (inactive)
17,Nc1ccccc1Sc1ccc(C(F)(F)F)cc1[N+](=O)[O-],-12.8 (inactive)
18,Cc1noc(C)c1COc1cccc(C(=O)N2CCc3ccccc32)c1,5.73 (inactive)
19,CCCc1nc2oc3c(NCCCN(C)C)ncnc3c2c2c1CCCC2,-7.8 (inactive)
20,O=C(c1ccc2c(c1)CCN2S(=O)(=O)c1ccccc1)N1CCN(c2ccccc2)CC1,4.38 (inactive)
21,O=C(O)c1ccc(-c2nc(-c3ccccc3)cs2)cc1,-20.9 (inactive)
22,CCc1ccc2nc(N(CCCN(C)C)C(=O)c3ccc4c(c3)OCCO4)sc2c1,3.29 (inactive)
23,Nc1ncncc1-c1ccc(Cl)cc1,4.8 (inactive)
24,CC(=O)Nc1ccc(S(=O)(=O)Nc2cccc(-c3nc4cc(C)ccc4o3)c2)cc1,12.3 (inactive)
25,OCCN(Cc1ccccc1)Cc1ccc(F)c(F)c1,13.9 (inactive)
26,COC(=O)c1ccccc1NC(=O)c1ccc2c(c1)CC(C)O2 (centres undefined),11.7 (inactive)

row,Compound,"activity change, negative = inhibition"
1,O=C(CN1CCCCC1)Nc1ccccc1-c1ccccc1,14.8 (inactive)
2,Cc1cc(C(=O)OCC(=O)Nc2cccc(S(N)(=O)=O)c2)c2ccccc2n1,11 (inactive)
3,COc1cccc(S(=O)(=O)N2CCCCN3[C@H](CO)[C@H](c4ccc(C#CC(C)C)cc4)[C@@H]3C2)c1,1.73 (inactive)
4,Cc1sc(NC(=O)CN2CCOCC2)nc1-c1ccc2c(c1)CCN2S(=O)(=O)c1ccccc1,3.06 (inactive)
5,Cc1ccc2nc(SCC(=O)c3ccc4c(c3)NC(=O)CO4)[nH]c2c1,16.5 (inactive)
6,COc1cccc(NC(=O)CN(C)CC(=O)Nc2ccc(Br)cc2)c1,14.7 (inactive)
7,COc1ccc(S(=O)(=O)N(C)C)cc1NC(=O)c1ccc2c(c1)NC(=O)C(C)S2 (centres undefined),15.6 (inactive)
8,COc1cc(-c2cc3nc(NCCc4ccncc4)ccn3n2)cc(OC)c1OC,-16 (inactive)
9,N#Cc1ccc(OCC(=O)N2CCN(S(=O)(=O)c3ccc(Cl)s3)CC2)cc1,7.76 (inactive)
10,Cc1ccc(NC(=O)c2ccc([N+](=O)[O-])o2)c(C)c1,-1.82 (inactive)
11,COc1ccc(Cn2c(=O)c3[nH]cnc3n(-c3ccc(C)cc3)c2=O)cc1,10.5 (inactive)
12,S=C1SCN(Cc2cccnc2)CN1Cc1ccccc1,-9.78 (inactive)
13,CCOc1ccc(CCNC(=O)CCn2ccc3cc(S(=O)(=O)N4CCCC4)ccc32)cc1,-10.5 (inactive)
14,O=C(c1ccc(N2CCCCC2)c([N+](=O)[O-])c1)N1CCN(c2ccccn2)CC1,-2.18 (inactive)
15,CN(C(=O)COc1ccccc1C(=O)NCCOc1ccccc1)c1ccccc1,2.69 (inactive)
16,CN(C(=O)c1ccc(F)cc1)c1ccc(OCC(=O)Nc2ccccc2C(=O)O)cc1,11.3 (inactive)
17,CC(CCC(=O)O)C1CC[C@@]2(C)C3C(=O)CC4C(C)(C)C(O)CC[C@]4(C)C3C(=O)C[C@]12C (some centres undefined),-10.9 (inactive)
18,CCOc1ccc2nc(SCC(=O)Nc3cccc(S(=O)(=O)NC4=NCCCCC4)c3)[nH]c2c1,-5.16 (inactive)
19,COc1ccc(-c2nnc(COc3ccc(Br)cc3C)o2)cc1,0.982 (inactive)
20,Cc1cccc(C)c1-n1nnnc1C1(C)CCC(=O)N1Cc1cccs1 (centres undefined),5.5 (inactive)
21,CCCC(=O)Nc1sc2c(c1C(=O)Nc1ccccn1)CCCC2,1.07 (inactive)
22,COc1ccc(NC(=O)c2cccs2)cc1C(=O)N1CCN(c2ccccc2)CC1,9.67 (inactive)
23,CC(C)Nc1nnc(SCC(=O)Nc2sccc2C#N)s1,5.23 (inactive)
24,COc1cc(NC(=O)c2ccc(Cl)cc2)c(OC)cc1NC(=O)CN1CCCCC1,9.13 (inactive)
25,CN(C)CCCN(C(=O)COc1ccc(Cl)cc1)c1nc2ccc(F)cc2s1,2.3 (inactive)
26,Cc1cccc(CSCC(=O)N2CCN(S(=O)(=O)c3ccccc3C#N)CC2)c1,0.657 (inactive)

row,Compound,"activity change, negative = inhibition"
1,COc1cc(OC)cc(C(=O)Nc2ccc(C(=O)Nc3ccccc3OC)cc2)c1,1.01 (inactive)
2,CC(C)Oc1ccc(C(=O)Nc2cccc3cccnc23)cc1,12.4 (inactive)
3,CC(C)CC#Cc1ccc2c(c1)O[C@@H](CN(C)Cc1ccccn1)[C@H](C)CN([C@H](C)CO)S2(=O)=O,-15.4 (inactive)
4,CCCC(=O)Nc1cccc(C(=O)Nc2ccccc2OCC)c1,0.517 (inactive)
5,CC(C)(Nc1ccccc1)C(=O)c1ccccc1,1.76 (inactive)
6,COC(=O)c1ccccc1OCCOCCOc1cccc2ccc(C)nc12,-3.68 (inactive)
7,Nc1ccccc1Nc1ccc([N+](=O)[O-])cc1[N+](=O)[O-],-4.77 (inactive)
8,Cc1ccccc1CSc1nnc(-c2ccncc2)o1,-6.94 (inactive)
9,O=C(CCNc1cccc(Cl)c1)c1cccs1,11.4 (inactive)
10,C[C@@H]1CCCCO[C@@H](CN(C)C)[C@@H](C)CN([C@H](C)CO)C(=O)c2cc(NC(=O)Nc3cccc4ccccc34)ccc2O1,11.1 (inactive)
11,Cc1ccc(C2NC(c3ccc(C)cc3)C(C)C(=O)C2C)cc1 (centres undefined),-0.493 (inactive)
12,Cc1ccc(-c2c[n+](CC(=O)OCc3ccccc3)c3n2CCC3)cc1,5.13 (inactive)
13,Cc1noc(C)c1NC(=O)Nc1ccc2c(c1)C(=O)N([C@@H](C)CO)C[C@H](C)[C@H](CN(C)C(=O)Nc1ccc3c(c1)OCO3)OCCCC[C@H](C)O2,18.6 (inactive)
14,COc1ccc(-c2cc(C(=O)N(C)CCc3ccc(OC)c(OC)c3)c3ccccc3n2)cc1,-11.2 (inactive)
15,c1ccc(Sc2ncnc3ccccc23)cc1,-8.96 (inactive)
16,Cc1nc(SCC(=O)Nc2ccc3c(c2)OCCO3)nc(C)c1C,-20 (inactive)
17,CCCN(Cc1ccco1)S(=O)(=O)c1ccc(OC)c(OC)c1,-9.72 (inactive)
18,CCOC(=O)c1cc(C)nc(N2CCCCC2)c1C#N,3.54 (inactive)
19,Cn1cc(CN2CCCC(C(=O)c3cccs3)C2)c(-c2cccc(Cl)c2)n1 (centres undefined),0.912 (inactive)
20,Nc1nc(-c2cc(-c3ccccc3)no2)cs1,1.58 (inactive)
21,Cc1cccc(C(=O)NCC(=O)NCCSc2ccc(Br)cc2)c1,-0.405 (inactive)
22,N#CCC(=O)Nc1ccc(C(=O)OCC(=O)Nc2ccc3ccccc3c2)cc1,-12.8 (inactive)
23,CCOc1cc(/C=C(\CC(=O)O)c2nc3ccccc3s2)ccc1OC,-6.22 (inactive)
24,COc1ccc(-c2nc3ccc(Cl)cn3c2Cc2cccc(F)c2)cc1OC,6.65 (inactive)
25,COC(=O)c1sccc1NC(=O)Cn1nnc(-c2ccccc2C)n1,-11.1 (inactive)
26,CCOc1ccc2nc(NC(=O)CSc3nc(SC)ns3)sc2c1,7.13 (inactive)
